This is an account of results in ChEMBL document CHEMBL3988442, “University of Dundee, Small-Polar-MMV Screening Library” (2021).

Set-up in all cases: scale not given: direction of the effect not stated beside the values
In assay [1] the target is Protein translocase subunit SecA (Escherichia coli (strain K12)) (UniProt P10408). The experiment in a line: Assay to Identify E. coli SecA ATPase Inhibitors. It is filed as functional. The note with it: 30 µM.
Assay [2] concerns the target T1, Ubiquitin-activating enzyme e1, putative (Leishmania donovani (strain BPK282A1)) (UniProt E9BSI1).
T1 sequence (whole entry): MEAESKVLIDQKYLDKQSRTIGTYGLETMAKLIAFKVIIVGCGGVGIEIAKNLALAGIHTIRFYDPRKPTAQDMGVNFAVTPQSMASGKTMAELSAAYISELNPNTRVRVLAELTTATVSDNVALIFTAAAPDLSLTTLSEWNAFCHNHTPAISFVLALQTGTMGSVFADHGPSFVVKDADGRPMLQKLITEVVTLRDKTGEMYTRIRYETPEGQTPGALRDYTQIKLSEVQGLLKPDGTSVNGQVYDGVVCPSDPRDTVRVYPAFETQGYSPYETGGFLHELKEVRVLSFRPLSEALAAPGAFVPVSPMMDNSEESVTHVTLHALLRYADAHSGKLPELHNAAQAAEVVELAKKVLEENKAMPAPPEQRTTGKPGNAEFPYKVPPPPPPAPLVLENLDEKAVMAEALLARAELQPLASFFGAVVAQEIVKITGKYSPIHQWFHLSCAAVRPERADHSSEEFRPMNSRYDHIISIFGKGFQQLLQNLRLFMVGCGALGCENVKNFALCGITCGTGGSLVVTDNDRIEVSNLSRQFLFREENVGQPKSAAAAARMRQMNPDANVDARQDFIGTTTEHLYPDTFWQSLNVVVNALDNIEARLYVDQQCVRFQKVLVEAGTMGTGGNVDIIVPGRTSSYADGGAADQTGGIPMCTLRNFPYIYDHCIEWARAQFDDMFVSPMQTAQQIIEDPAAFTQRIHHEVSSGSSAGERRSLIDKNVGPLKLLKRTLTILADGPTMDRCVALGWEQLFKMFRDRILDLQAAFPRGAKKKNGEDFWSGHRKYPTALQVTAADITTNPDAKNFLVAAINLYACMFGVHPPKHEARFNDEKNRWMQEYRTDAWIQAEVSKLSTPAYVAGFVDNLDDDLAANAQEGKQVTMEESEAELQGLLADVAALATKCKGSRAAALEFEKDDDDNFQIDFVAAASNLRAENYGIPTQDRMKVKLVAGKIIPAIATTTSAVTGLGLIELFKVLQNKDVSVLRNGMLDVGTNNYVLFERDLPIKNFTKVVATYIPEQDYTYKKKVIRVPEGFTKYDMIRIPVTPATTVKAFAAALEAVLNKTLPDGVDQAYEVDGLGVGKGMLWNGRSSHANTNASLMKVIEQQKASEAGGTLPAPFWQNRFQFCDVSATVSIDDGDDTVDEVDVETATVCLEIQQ
The experiment in a line: Leishmania donovani Ubiquitin Activating Enzyme (LdE1). It is filed as functional. The following applies: 30 µM.

For assay [3], the target named is AMP-activated protein kinase, AMPK (Homo sapiens) (UniProt P54646+O43741+P54619+Q9UGJ0+Q9Y478+Q13131+Q9UGI9). The experiment in a line: AMP-dependent Kinase enzyme assay. An in vitro enzyme assay that detects ADP turnover that is directly proportional to AMPK activity. This uses naive AMPK that is activated during the assay with MK-8722. The following applies: 30 µM. It is filed as functional.

The target of assay [4] is Sialic acid-binding Ig-like lectin 9 (Homo sapiens) (UniProt Q9Y336). The experiment in a line: Hs-Siglec9 ALPHAscreen SOP 20170721. The following applies: 10 µM.
Sequence of Sialic acid-binding Ig-like lectin 9 (Homo sapiens) (Q9Y336 whole entry): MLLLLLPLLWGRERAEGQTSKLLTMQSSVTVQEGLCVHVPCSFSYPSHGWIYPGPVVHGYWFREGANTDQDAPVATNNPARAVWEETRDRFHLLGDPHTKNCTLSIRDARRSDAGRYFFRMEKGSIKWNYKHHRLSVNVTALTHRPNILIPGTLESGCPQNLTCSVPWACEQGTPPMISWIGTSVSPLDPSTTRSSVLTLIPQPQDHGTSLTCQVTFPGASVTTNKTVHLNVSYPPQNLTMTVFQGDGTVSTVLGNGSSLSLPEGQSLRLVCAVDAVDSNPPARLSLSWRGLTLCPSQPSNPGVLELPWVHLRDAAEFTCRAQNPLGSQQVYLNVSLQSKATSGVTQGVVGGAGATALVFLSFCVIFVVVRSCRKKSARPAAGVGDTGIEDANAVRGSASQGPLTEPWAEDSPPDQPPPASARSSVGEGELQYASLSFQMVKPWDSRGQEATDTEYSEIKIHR
Another assay has as its system Trypanosoma cruzi. Briefly: Trypanosoma cruzi phosphomannomutase and mannose-1-phosphate guanylyltransferase assay. The note with it: 10 µM. The assay is classed as functional.
In assay [5] the target is T2, Arginase-2, mitochondrial (Homo sapiens) (UniProt P78540).
T2 sequence (whole entry): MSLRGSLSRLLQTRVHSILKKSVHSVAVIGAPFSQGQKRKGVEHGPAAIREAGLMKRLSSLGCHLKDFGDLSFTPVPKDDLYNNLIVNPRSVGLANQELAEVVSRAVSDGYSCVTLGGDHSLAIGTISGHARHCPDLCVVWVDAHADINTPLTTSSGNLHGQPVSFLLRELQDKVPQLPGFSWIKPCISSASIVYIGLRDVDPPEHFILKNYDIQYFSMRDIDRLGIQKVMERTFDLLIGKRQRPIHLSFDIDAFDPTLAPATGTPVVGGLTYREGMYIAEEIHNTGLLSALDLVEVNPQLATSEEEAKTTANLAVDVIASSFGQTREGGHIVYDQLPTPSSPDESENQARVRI
Briefly: in vitro enzyme assay to detect the production of urea directly proportional to the activity of Arginase II. Further: in the data most compounds retested in dose-response had high values. The assay is classed as functional. The following applies: 33.3 µM.

The target of assay [6] is T3, Proteasome subunit beta (Trypanosoma cruzi) (UniProt O96673).
T3 sequence (whole entry): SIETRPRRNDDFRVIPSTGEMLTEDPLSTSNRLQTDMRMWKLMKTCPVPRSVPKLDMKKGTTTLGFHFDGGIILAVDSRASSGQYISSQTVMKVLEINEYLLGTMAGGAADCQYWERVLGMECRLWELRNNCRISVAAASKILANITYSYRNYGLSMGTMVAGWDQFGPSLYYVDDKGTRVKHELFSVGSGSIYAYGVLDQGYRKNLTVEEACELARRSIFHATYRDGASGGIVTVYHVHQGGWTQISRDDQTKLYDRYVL
Briefly: Trypanosoma cruzi proteasome chymotrypsin-like activity (TcProtChymo) assay. Further: in the data most compounds retested in dose-response had high values. The note with it: 9.37 µM. It is filed as functional.

Another assay is filed under the species Homo sapiens. Briefly: To identify inhibition of the IFN signalling (Jak-Stat) pathway via expression of an eGFP reporter gene under the control of an IFN-stimulated response element (ISRE) containing MxA promoter. The note with it: 30 µM. It is filed as functional.
The target in assay [7] is T4, Tyrosyl-tRNA synthetase, putative (Trypanosoma cruzi (strain CL Brener)) (UniProt Q4DSP6).
T4 sequence (whole entry): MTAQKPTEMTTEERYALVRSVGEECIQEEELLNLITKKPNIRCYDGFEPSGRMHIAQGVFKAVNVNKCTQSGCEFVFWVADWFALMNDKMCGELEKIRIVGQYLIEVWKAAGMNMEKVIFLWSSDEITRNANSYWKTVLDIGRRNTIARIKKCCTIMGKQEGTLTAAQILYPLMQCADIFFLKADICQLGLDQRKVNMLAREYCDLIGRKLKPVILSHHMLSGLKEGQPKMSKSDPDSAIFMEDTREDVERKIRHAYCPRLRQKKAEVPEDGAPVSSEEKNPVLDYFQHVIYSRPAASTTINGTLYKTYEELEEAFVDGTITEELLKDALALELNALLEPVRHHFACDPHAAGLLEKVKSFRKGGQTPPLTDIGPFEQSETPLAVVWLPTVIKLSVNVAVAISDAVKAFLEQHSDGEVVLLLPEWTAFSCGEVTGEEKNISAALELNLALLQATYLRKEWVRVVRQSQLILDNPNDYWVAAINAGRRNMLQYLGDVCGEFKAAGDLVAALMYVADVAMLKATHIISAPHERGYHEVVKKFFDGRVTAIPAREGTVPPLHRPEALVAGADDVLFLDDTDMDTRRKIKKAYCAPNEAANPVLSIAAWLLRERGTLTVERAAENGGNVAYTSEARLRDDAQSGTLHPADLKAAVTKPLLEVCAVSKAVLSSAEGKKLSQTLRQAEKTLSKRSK
The experiment in a line: Trypanosoma cruzi tyrosyl tRNA synthetase (TcYRS) _High Tyrosine SOP. Further: in the data most compounds retested in dose-response had high values. It is filed as functional. The note with it: 30 µM.

Assay [8] addresses T4, Tyrosyl-tRNA synthetase, putative (Trypanosoma cruzi (strain CL Brener)). The experiment in a line: Trypanosoma cruzi tyrosyl tRNA synthetase (TcYRS) SOP. The note with it: 30 µM. The assay is classed as functional.
Assay [9] deals with Chromo domain-containing protein 1 (Saccharomyces cerevisiae (strain ATCC 204508 / S288c) (Baker's yeast)) (UniProt P32657). The experiment in a line: ScCHD-1 Enzyme Inhibition Assay. Further: in the data most compounds retested in dose-response had high values. It is filed as functional. The following applies: 30 µM.
Sequence of Chromo domain-containing protein 1 (Saccharomyces cerevisiae (strain ATCC 204508 / S288c) (Baker's yeast)) (P32657 whole entry, the tested form may be a part): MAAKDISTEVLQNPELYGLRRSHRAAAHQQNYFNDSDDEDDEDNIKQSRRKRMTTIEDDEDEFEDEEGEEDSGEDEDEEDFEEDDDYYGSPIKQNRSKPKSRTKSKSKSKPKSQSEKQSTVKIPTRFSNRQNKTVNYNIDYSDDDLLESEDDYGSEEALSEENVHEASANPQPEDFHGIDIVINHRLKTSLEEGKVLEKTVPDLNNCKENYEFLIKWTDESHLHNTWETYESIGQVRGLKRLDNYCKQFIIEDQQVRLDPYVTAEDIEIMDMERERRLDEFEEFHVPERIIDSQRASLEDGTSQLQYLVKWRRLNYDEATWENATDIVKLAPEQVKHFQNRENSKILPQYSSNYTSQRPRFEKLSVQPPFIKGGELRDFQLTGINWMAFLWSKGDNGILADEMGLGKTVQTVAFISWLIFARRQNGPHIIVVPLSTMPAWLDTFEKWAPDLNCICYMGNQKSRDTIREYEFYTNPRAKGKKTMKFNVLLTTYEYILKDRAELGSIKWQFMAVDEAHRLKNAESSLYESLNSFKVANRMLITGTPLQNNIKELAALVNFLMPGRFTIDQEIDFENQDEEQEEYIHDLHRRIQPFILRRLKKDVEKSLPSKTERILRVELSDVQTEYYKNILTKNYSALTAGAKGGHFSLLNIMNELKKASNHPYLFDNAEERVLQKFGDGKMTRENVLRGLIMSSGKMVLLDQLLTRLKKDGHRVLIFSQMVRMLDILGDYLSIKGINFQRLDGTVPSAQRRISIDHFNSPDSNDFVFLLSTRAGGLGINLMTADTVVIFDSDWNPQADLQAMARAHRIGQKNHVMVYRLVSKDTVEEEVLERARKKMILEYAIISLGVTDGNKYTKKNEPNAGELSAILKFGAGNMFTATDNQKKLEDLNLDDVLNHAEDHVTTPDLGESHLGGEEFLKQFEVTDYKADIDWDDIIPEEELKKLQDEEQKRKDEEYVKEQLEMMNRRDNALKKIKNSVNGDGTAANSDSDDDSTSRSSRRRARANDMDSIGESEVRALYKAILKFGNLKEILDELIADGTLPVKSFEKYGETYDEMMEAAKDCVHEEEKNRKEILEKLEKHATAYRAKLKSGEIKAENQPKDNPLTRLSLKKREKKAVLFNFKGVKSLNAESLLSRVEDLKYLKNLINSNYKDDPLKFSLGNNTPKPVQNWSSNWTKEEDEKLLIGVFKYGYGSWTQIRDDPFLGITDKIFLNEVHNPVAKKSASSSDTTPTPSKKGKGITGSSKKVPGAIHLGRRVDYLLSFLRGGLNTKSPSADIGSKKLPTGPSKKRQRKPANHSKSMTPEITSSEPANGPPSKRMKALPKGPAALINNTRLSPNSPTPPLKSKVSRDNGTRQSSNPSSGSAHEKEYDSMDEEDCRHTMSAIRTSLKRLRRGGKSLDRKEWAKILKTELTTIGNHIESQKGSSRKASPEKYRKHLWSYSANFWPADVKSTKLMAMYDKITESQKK

For some assays here: Entries with a potency or affinity are not part of this list.

Sequence of Protein translocase subunit SecA (Escherichia coli (strain K12)) (P10408 whole entry): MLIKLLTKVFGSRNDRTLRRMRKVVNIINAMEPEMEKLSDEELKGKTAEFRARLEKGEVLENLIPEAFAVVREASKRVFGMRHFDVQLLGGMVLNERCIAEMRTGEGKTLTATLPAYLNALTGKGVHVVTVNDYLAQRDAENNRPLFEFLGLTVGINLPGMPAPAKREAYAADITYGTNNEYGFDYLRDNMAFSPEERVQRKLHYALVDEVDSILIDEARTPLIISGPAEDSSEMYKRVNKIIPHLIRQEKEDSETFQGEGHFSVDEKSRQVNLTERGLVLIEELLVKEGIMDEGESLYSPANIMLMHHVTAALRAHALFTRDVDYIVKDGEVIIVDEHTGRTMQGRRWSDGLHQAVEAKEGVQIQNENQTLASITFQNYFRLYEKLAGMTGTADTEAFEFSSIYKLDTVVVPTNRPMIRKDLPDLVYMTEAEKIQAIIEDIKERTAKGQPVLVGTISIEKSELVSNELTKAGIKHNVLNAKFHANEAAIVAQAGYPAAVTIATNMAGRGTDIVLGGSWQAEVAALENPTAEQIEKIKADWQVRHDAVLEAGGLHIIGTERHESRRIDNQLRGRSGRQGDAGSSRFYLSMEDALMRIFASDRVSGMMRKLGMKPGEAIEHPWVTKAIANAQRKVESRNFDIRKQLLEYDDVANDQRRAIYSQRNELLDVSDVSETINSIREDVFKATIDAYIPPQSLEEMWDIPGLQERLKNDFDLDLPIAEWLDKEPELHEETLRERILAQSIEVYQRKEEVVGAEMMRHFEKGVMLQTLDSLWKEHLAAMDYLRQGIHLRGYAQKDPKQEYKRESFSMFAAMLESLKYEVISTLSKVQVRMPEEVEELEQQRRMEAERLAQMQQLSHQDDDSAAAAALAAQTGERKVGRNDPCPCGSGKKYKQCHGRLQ

On to `CCc1cnc2c(c1NCc1cccc(OC)c1)c(=O)n(C)c(=O)n2C`, for which the Percent Effect in assay [1] was -0.146%; in [2], 23.4%; in [3], -3.97%; in assay [4], -14.3%; in the assay on Trypanosoma cruzi, 0.0986%; in [5], -4.52%. Also, the Percent Effect was 5.74% in [6]; 19.2% in the assay filed under Homo sapiens; 3.17% in assay [7]; 14.1% in [8]; -8.85% in [9].

For the molecule `Cc1nn(C)c(N(C)C)c1CNCC(O)COc1ccccc1` (stereo not given), the Percent Effect was -3.8% in assay [1]; 5.48% in assay [2]; -12.3% in assay [3]; 0.598% in assay [4]; 4.11% in the assay on Trypanosoma cruzi; 2.27% in assay [5]. Further, the Percent Effect in [6] is 17.4%; in the assay filed under Homo sapiens, -13.8%; in [7], 5.38%; in [8] it was 17.5%; in assay [9], -1.71%.

For `COc1cccc2c1OCC(NC(=O)NC1CCN(C3CC3)CC1)C2` (stereo not given), the Percent Effect in assay [1] was -3.95%; in assay [2], 0%; in [3], 4.77%; in [4] it was 0.911%; in the assay with Trypanosoma cruzi, 4.77%; in assay [5] it was 0%. For the same molecule, the Percent Effect in assay [6] is 10.6%; in the assay listed under Homo sapiens, 3.27%; in assay [7] it was 6.38%; in assay [8] it was 7.79%; in [9] it was -0.292%.

As to `CCc1noc(C(C)N2CCN(c3ccc(C#N)cc3F)CC2)n1` (stereo not given), the Percent Effect in assay [1] was -1.97%; in assay [2], 5.26%; in assay [3], 2.6%; in assay [4] it was -3.73%; with Trypanosoma cruzi it was 7.89%; in assay [5], -8.28%. Moreover, the Percent Effect in assay [6] was 21.2%; in the assay filed under Homo sapiens it was -24.1%; in [7], 6.38%; in assay [8] it was 13%; in assay [9] it was -4.69%.

Turning to `CCCN(CCO)C(=O)C1CCC(=O)N(CCc2ccc(Cl)cc2)C1` (stereo not given), the Percent Effect in assay [1] was 0.568%; in assay [2] it was 6.94%; in assay [3], 1.97%; in assay [4], -2.89%; with Trypanosoma cruzi, 2.23%; in assay [5] it was 3.53%. Moreover, the Percent Effect in [6] was 8.77%; in the assay filed under Homo sapiens, -9.44%; in [7] it was 4.21%; in assay [8], 7.69%; in [9], -5.01%.

Take `c1ccc(Cn2cc3c(n2)C(CNCc2ccco2)OCC3)nc1` (stereo not given): the Percent Effect is -3.96% in assay [1]; 2.7% in assay [2]; 0.188% in assay [3]; 3.43% in assay [4]; -4.49% with Trypanosoma cruzi; 4.17% in assay [5]. Moreover, the Percent Effect was 2.79% in assay [6]; -8.58% in the assay filed under Homo sapiens; 4.95% in assay [7]; 11% in assay [8]; -1.79% in [9].

As for `CC(=O)N1CC(=O)N(c2cnn(C)c2)CC12CCN(CC1CC1)C2` (stereo not given), the Percent Effect was -2.91% in assay [1]; 0% in assay [2]; 1.91% in assay [3]; 0.306% in [4]; -3.52% with Trypanosoma cruzi; 1.67% in assay [5]. Further, the Percent Effect was 0.423% in assay [6]; -7.14% in the assay filed under Homo sapiens; 4.95% in [7]; 1.22% in assay [8]; -0.193% in assay [9].

Consider `COc1ccc(-c2nc(CN3CCCC3Cn3cccn3)no2)cc1` (stereo not given), for which the Percent Effect was -6.58% in [1]; 7.79% in assay [2]; -5.32% in [3]; 11.9% in assay [4]; 8.99% in the assay on Trypanosoma cruzi; -6.41% in [5]. Further, the Percent Effect in assay [6] is 9.12%; in the assay listed under Homo sapiens, 12.7%; in assay [7] it was 5.83%; in [8] it was 21.9%; in assay [9], -11.9%.

As to `O=C(O)c1cc(S(=O)(=O)Nc2cc(F)ccc2F)cc2c1OCCO2`, the Percent Effect in [1] is -3.9%; in [2] it was -2.63%; in [3], 4.03%; in assay [4], 6.95%; in the assay on Trypanosoma cruzi, -6.44%; in assay [5], 3.6%. In addition, the Percent Effect in assay [6] is 4.65%; in the assay filed under Homo sapiens, 3.03%; in assay [7] it was 0.493%; in [8], 1.24%; in [9], -3.53%.

In the case of `CCc1ccc(C(=O)N2CCCC(n3cncn3)C2)o1` (stereo not given), the Percent Effect in assay [1] was -10.1%; in assay [2], -4.17%; in assay [3], -1.09%; in assay [4], -2.11%; with Trypanosoma cruzi, -2.82%; in assay [5] it was -2.21%. Besides, the Percent Effect in assay [6] is 7.37%; in the assay listed under Homo sapiens, 4.2%; in assay [7], 3.16%; in [8] it was -2.56%; in assay [9], 3.19%.
